Laboratory results reported in the supplement of paper PMC10849652.
Of roughly 7,900 targets only a part is listed; those with a hit were picked by preference. About 0.6% of all pairs of compound and target were hits.

Experiments:
Assay in all cases: log2 fold change, soluble protein after heating vs DMSO (PISA); higher = thermal stabilisation; K562 cells, 10 uM, 30 min; active = over 0.2 and 3.5 SD of the protein, either way, in both replicates (recomputed)
[1] = compound: C1=CC=C(C=C1)[C@H](COC2=CC3=C(C=C2)NC(=O)N3)NC(=O)C4=CC=CN(C4=O)CC5=CC(=C(C=C5)F)F
Summary of the method: (§1)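 Aliquots of K562 cells (2×10^6 cells/mL) treated with 10 μM compound for 30 min were heated for 3 min over 48°C-58°C. After pooling and extraction in PBS with 0.5% NP-40 at 4°C, soluble protein from a 21,000xg, 90 min spin was quantified by TMTpro 16plex LC-MS/MS with channel sums equalised. Thermal stability is expressed against control samples, from duplicates, as a log2 fold change.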

[2] = compound: CC1=C(SC2=C1C(=N[C@H](C3=NN=C(N32)C)CC(=O)N)C4=CC=C(C=C4)Cl)C
Summary of the method: as §1

[3] = compound: CC1=C2C(=CC=C1)N=C(N(C2=O)C3=CC=CC=C3C)CN4C=NC5=C(N=CN=C54)N
Summary of the method: as §1

[4] = compound: Cc1sc2c(c1C)C(c1ccc(Cl)cc1)=N[C@@H](CC(=O)OC(C)(C)C)c1nnc(C)n1-2
Summary of the method: as §1

[5] = compound: c1ccc([C@@H]2C[C@H]2NC2CCNCC2)cc1
Summary of the method: as §1

Measured: log2 fold change

NUDCD2 (UniProt Q8WVJ2)
Sequence of UniProt Q8WVJ2 (Q8WVJ2 whole entry, looked up): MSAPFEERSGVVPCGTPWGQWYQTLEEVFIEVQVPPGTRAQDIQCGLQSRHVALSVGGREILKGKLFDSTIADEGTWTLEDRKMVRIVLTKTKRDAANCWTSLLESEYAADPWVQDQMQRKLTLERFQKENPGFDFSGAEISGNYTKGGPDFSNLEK
inactive: [1] -0.037 | [2] 0.113 | [3] 0.099 | [4] 0.017 | [5] 0.037

NMRAL1 (UniProt Q9HBL8)
Sequence of UniProt Q9HBL8 (Q9HBL8 whole entry, looked up): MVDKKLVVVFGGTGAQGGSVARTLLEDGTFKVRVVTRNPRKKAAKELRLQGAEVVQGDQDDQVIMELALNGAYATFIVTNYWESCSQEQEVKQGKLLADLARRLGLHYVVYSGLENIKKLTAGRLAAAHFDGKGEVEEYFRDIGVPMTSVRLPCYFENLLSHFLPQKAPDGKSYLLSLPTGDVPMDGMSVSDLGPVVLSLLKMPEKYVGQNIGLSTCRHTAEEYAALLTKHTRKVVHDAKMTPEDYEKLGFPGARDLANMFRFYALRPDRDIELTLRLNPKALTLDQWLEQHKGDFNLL
inactive: [1] -0.12 | [2] -0.017 | [3] 0.025 | [4] -0.139 | [5] -0.094

MON1B (UniProt Q7L1V2)
Sequence of UniProt Q7L1V2 (Q7L1V2 whole entry, looked up): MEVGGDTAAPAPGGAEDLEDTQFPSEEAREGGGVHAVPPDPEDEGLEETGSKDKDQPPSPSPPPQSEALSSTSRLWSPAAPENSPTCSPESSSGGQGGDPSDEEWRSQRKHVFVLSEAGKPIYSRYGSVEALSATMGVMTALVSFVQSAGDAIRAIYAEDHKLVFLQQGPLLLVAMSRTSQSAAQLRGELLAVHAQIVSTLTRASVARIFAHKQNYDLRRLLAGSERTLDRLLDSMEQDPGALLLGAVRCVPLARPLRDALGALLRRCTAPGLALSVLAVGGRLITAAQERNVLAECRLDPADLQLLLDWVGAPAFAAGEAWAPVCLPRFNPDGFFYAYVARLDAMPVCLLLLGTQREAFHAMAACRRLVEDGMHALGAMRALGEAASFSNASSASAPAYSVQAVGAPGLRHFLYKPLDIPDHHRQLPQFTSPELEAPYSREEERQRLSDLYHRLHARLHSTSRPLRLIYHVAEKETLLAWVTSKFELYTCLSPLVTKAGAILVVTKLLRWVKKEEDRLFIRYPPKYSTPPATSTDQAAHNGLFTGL
inactive: [1] -0.032 | [2] 0.044 | [3] 0.056 | [4] -0.008 | [5] -0.064

NARS2 (UniProt Q96I59)
Sequence of UniProt Q96I59 (Q96I59 whole entry, looked up): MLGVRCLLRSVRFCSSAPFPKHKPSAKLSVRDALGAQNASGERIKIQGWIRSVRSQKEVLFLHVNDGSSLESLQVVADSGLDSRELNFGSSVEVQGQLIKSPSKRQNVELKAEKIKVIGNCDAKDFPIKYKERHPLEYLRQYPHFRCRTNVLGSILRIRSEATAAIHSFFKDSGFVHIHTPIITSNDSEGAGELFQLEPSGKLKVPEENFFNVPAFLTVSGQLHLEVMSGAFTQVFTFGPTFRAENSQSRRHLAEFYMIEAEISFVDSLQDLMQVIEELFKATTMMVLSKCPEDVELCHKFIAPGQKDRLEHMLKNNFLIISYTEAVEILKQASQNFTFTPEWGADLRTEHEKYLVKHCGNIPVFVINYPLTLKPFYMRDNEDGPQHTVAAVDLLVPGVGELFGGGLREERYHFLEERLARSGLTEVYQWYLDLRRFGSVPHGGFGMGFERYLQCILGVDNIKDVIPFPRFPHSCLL
inactive: [1] 0 | [2] 0.057 | [3] 0.059 | [4] 0 | [5] -0.027

NME7 (UniProt Q9Y5B8)
Sequence of UniProt Q9Y5B8 (Q9Y5B8 whole entry, looked up): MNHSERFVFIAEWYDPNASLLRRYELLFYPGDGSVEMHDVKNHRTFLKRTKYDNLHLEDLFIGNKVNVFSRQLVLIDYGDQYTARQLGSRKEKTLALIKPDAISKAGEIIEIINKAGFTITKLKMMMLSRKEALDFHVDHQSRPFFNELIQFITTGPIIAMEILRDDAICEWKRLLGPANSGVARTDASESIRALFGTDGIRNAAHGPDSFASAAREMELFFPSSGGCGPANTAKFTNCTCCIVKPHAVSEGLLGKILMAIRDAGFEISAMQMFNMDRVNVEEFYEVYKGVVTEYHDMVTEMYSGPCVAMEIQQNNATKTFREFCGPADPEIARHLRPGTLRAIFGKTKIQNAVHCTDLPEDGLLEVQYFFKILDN
inactive: [1] -0.112 | [2] 0.098 | [3] 0.175 | [4] 0.096 | [5] -0.038

NDUFB10 (UniProt O96000)
inactive: [1] 0.048 | [2] 0.009 | [3] 0.06 | [4] -0.031 | [5] 0.002

NUDT21 (UniProt O43809)
Sequence of UniProt O43809 (O43809 whole entry, looked up): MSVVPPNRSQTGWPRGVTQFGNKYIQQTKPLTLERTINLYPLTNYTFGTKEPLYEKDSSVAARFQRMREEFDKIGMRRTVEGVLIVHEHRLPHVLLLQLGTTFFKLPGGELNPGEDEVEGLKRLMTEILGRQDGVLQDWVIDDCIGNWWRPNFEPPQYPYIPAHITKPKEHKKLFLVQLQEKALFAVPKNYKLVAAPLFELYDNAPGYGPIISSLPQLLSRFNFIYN
inactive: [1] 0.013 | [2] 0.021 | [3] 0.011 | [4] -0.01 | [5] 0.001

NUP85 (UniProt Q9BW27)
Sequence of UniProt Q9BW27 (Q9BW27 whole entry, looked up): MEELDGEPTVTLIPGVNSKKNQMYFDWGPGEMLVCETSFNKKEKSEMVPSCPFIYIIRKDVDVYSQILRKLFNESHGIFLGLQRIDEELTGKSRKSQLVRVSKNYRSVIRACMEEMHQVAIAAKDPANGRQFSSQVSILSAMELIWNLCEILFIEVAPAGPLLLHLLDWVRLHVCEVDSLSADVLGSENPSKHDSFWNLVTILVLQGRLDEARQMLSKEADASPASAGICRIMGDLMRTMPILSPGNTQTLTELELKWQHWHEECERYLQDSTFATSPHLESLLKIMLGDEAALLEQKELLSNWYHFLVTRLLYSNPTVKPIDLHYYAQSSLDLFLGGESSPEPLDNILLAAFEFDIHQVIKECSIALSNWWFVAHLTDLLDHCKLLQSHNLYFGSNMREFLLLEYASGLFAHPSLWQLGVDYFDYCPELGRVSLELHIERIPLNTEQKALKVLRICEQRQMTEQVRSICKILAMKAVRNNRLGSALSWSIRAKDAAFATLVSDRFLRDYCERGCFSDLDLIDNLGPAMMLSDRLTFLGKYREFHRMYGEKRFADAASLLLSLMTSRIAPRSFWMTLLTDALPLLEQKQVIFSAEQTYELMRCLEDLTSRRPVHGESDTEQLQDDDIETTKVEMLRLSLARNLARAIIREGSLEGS
inactive: [1] -0.009 | [2] -0.018 | [3] 0.042 | [4] -0.004 | [5] 0.019

MRPS2 (UniProt Q9Y399)
inactive: [1] -0.084 | [2] 0.147 | [3] -0.042 | [4] 0.079 | [5] 0.003

MORF4L2 (UniProt Q15014)
Sequence of UniProt Q15014 (Q15014 whole entry, looked up): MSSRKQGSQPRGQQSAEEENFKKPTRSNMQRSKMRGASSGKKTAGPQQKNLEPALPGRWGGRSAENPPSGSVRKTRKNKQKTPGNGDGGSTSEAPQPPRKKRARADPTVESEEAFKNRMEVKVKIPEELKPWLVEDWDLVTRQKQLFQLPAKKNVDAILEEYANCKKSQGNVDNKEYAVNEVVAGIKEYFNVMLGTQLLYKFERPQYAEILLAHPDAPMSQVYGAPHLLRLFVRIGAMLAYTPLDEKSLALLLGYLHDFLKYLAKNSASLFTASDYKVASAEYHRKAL
inactive: [1] 0.089 | [2] 0.001 | [3] -0.002 | [4] 0.028 | [5] 0.091

MT-ND4 (UniProt P03905)
Sequence of UniProt P03905 (P03905 whole entry, looked up): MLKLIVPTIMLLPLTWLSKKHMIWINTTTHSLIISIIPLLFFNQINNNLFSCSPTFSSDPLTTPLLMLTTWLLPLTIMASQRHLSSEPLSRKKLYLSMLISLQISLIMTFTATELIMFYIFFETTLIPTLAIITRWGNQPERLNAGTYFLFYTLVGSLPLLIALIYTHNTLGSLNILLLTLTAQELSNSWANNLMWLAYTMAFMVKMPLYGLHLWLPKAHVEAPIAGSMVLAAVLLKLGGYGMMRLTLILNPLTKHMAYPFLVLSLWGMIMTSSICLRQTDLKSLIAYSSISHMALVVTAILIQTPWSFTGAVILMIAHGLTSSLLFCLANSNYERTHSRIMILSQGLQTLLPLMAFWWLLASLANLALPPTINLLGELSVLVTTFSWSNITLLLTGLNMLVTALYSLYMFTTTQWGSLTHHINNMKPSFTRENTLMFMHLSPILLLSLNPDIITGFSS
inactive: [1] -0.124 | [2] -0.017 | [3] -0.045 | [4] -0.057 | [5] 0.036

MTOR (UniProt P42345)
inactive: [1] -0.044 | [2] 0.021 | [3] 0.092 | [4] -0.001 | [5] -0.028

MRFAP1 (UniProt Q9Y605)
Sequence of UniProt Q9Y605 (Q9Y605 whole entry, looked up): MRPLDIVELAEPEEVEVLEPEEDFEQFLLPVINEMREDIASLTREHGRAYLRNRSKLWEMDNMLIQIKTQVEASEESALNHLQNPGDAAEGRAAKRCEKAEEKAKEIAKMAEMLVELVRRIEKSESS
inactive: [1] 0.009 | [2] 0.109 | [3] -0.043 | [4] 0.031 | [5] -0.017

MRPS24 (UniProt Q96EL2)
inactive: [1] -0.016 | [2] -0.026 | [3] -0.026 | [4] 0.148 | [5] 0.037

MRPS9 (UniProt P82933)
inactive: [1] -0.001 | [2] 0.008 | [3] -0.025 | [4] 0.034 | [5] 0.025

MRPS33 (UniProt Q9Y291)
inactive: [1] 0.005 | [2] -0.057 | [3] -0.114 | [4] 0.098 | [5] -0.002

NIBAN1 (UniProt Q9BZQ8)
Sequence of UniProt Q9BZQ8 (Q9BZQ8 whole entry, looked up): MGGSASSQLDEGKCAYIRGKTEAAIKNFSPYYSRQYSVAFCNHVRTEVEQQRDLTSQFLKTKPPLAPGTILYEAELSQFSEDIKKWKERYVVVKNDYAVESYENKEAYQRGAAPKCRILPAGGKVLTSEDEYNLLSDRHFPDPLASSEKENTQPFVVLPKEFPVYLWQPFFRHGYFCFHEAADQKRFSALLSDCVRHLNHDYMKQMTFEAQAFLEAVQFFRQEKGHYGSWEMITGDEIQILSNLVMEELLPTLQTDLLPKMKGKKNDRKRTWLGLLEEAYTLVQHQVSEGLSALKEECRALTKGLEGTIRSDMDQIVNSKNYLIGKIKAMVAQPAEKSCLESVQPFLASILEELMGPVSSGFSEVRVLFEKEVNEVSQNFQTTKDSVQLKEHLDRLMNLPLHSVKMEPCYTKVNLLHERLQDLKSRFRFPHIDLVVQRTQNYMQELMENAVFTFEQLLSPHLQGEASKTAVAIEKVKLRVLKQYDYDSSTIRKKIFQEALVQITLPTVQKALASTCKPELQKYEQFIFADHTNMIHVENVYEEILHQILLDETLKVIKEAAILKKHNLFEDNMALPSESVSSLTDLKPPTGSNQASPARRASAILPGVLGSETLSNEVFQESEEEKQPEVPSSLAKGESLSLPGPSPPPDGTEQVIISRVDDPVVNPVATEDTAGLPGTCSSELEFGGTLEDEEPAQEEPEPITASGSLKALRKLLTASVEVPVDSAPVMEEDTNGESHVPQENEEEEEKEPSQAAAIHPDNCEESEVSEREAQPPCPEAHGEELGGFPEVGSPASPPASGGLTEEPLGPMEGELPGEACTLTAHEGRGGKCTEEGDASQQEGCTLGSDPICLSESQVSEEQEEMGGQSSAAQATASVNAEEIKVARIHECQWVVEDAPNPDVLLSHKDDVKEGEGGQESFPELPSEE
inactive: [1] -0.017 | [2] 0.015 | [3] 0.056 | [4] 0.028 | [5] 0.03
